Bioassay records from PubChem BioAssay.
Hits are enriched below; roughly 3.5% of the tested compounds scored in any of these assays.
mHTT CaM bind – disrupts binding of mutant huntingtin to calmodulin; 190,000 tested, 3.6% active; P42858; AlphaScreen His-mHTT/GST-CaM binding, luminescence; inhibition, % at 15 µM; AID 1671202;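 note: 0% = both proteins with DMSO and 100% = one protein alone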
Pf apPOL block – Pf-apPOL DNA polymerase inhibition. Recombinant Pf-apPOL, molecular beacon fluorescence, 1.5 h. inhibition, % at 10 µM. 210,000 tested, 0.25% active. AID 1794808
* marks the source's active call; other numbers are inactive results; . = no result given; ! = repeats disagree. Cut-off read from the data, not from the text of the source: active = inhibition above about 50%; inactive = the rest.

SMILES	mHTT CaM bind	Pf apPOL block
O=C(c1ccc(F)cc1)N1CCC(CCOc2ccccc2F)CC1	3.8	-3.4
O=C(CCC1CCCN(C(=O)Nc2ccc(F)cc2)C1)NCc1ccc2c(c1)OCO2 (stereo not drawn)	-2.8	-4.9
O=C(Nc1nc(-c2ccc(F)cc2)cs1)c1ccccc1[N+](=O)[O-]	13.9	-0.7
Cc1cc(C)n2nc(SCc3ccc(F)cc3Cl)nc2n1	52.0*	-8.9
Cc1cccc(CN2Cc3cccc4c3[C@H](C=CC4)CC2=O)c1	100.3*	-4.4
O=c1c2ccccc2nc(/C=C/c2cc(Br)ccc2O)n1CCCO	76.0*	16.0
Cc1ccccc1Nc1nccc(C2CCCN(C(=O)c3ccoc3)C2)n1 (stereo not drawn)	20.3	-4.5
Cc1cc(C)c2c(=O)[nH]c(SCC(=O)c3ccc(O)c(O)c3)nc2n1	5.5	-4.0
Cc1nc2cc(NC(=O)c3csc(-c4cnccn4)n3)ccc2s1	15.0	24.4
C[C@@]12CCC=C[C@H]1[C@H](c1ccc(Br)cc1F)N(Cc1ccccc1)C2=O	89.7*	-4.3
O=C1c2c(O)cc(O)cc2OC(c2ccc(O)c(O)c2)C1O (stereo not drawn)	.	-0.4
O=C1Nc2ccc(Br)cc2/C1=C/c1ccsc1	42.0	1.2
Cc1cccc(C(=O)N2CCN(c3cccc(Br)c3)C(=O)C2C)c1 (stereo not drawn)	8.8	-5.1
COc1ccc(N)c(NC(=O)c2ccco2)c1	1.3	-5.2
CCCc1cc(CN)on1	-1.4	.
CC1(C)CC(=O)C2=C(C1)Nc1nc(-c3cccc(Cl)c3)nn1C2c1ccc2c(c1)OCO2 (stereo not drawn)	60.8*	-2.1
Cc1cc(C)c2sc(N(CCN(C)C)C(=O)c3ccccc3[N+](=O)[O-])nc2c1	83.8*	5.7
O=c1/c(=C/c2ccccc2O)sc2n1CN(c1ccc(Cl)cc1)CN=2	13.0	51.3*
Cc1ccccc1N(C)C(=O)C1CCN(c2ncnc3c2nc2n3CCCCC2)CC1	14.3	-4.0
COc1ccccc1-c1nnc(NC(=O)c2ccc3c(c2)CCCC3)o1	-2.3	-6.1
COc1cc(CNc2cc(OC)c(OC)c(OC)c2)c([N+](=O)[O-])cc1OC	40.9	2.0
O=C(Nc1ccc(N2CCCCC2)cc1)c1ccccc1[N+](=O)[O-]	19.5	-30.1
Cc1oc2ccn(Cc3cccc(F)c3)c(=O)c2c1C(=O)N1CCCCC1	1.0	-1.3
Cc1ccccc1N1CCN(Cc2cc3c(cc2[N+](=O)[O-])OCO3)CC1	18.6	3.0
Nc1nc2n(n1)C(c1cccs1)CC(c1ccc(Cl)cc1Cl)N2 (stereo not drawn)	78.5*	-13.4
SMILES	mHTT CaM bind	Pf apPOL block
Cn1nc(C(=O)NCc2ccc3c(c2)OCO3)c2c1CCN(C(=O)c1cccs1)C2	11.4	-0.3
O=C1N=C(N2CCCCC2)S/C1=C/C1=Cc2ccccc2OC1	66.0*	-7.4
COc1ccc(C(=O)N2CCC(n3nc(-c4ccsc4)ccc3=O)CC2)cc1	98.5*	-5.9
Cc1ccnc(Nc2nc(-c3sc(C)nc3C)cs2)c1	30.4	0.7
CCOc1ccc(N=c2scc(-c3ccc(C)cc3)n2C)cc1	8.0	-2.5
CC(C)C1C(=O)N(Cc2cn(CCC3OCCCO3)nn2)CCS(=O)(=O)N1Cc1ccc(-c2ccc(F)nc2)cc1 (stereo not drawn)	41.8	-1.4
C=CCn1c(NC(=O)c2ccccc2)nc2ccccc21	54.0*	0.9
Cc1ccc(C)c(N2CCC(C(=O)Nc3cccc(Cl)c3)C2=O)c1 (stereo not drawn)	-15.9	-3.0
O=C(c1ccnc(N2CCNC(c3ccccc3)C2)c1)N1CCN(c2ccc(F)cc2)CC1 (stereo not drawn)	32.2	-0.4
CN(C)c1ccc(CN2CCCC2c2nc(-c3cccnc3)no2)cc1 (stereo not drawn)	56.3*	-2.0
Cc1c(Cl)c([N+](=O)[O-])nn1CC(=O)Nc1sc2c(c1C#N)CCC(C)C2 (stereo not drawn)	1.0	-5.4
COc1ccccc1CN1CCc2nc(N3CCN(c4ccccc4F)CC3)ncc2C1	9.8	0.7
Fc1ccccc1C1C2=C(Nc3ncnn31)c1cc(Cl)ccc1OC2c1ccncc1 (stereo not drawn)	21.0	0.6
O=C(CSc1cn(Cc2ccccc2Cl)c2ccccc12)N1CCOCC1	36.0	-6.4
COc1ccc(C=C2Oc3c(ccc4c3CN(CCN3CCOCC3)CO4)C2=O)cc1OC	62.3*	-29.9
Cc1ccc(-c2cc(C(F)(F)F)n3ncc(C(=O)NC(C)C)c3n2)cc1	-1.0	-5.0
COc1ccc(C(=O)Nc2nc3n(n2)C(c2ccccc2)C=C(c2ccc(Cl)cc2)N3)cc1 (stereo not drawn)	62.0*	-0.2
CCNS(=O)(=O)c1cc(-c2nn(C)c(=O)c3ccccc23)ccc1C	1.0	18.9
O=C1OC(c2ccccc2Cl)=N/C1=C\C=C\c1ccccc1	53.0*	-1.3
Cc1ccc(S(=O)(=O)N2CCC(CCNC(=O)Nc3ccccc3Cl)CC2)cc1	33.9	-2.5
Cc1ccc(-n2nc3c(c2NC(=O)/C=C/c2ccccc2)CSC3)cc1	45.0	9.3
CC1CCCCN1CCNC(=O)C1CCN(c2cncnc2N2CCN(C)CC2)CC1 (stereo not drawn)	11.6	-1.2
O=C(Cn1cnc2ccccc2c1=O)NCCO	-6.5	-3.0
Cc1nc2c(C(=O)NCc3ccc(F)cc3)cnn2c(C)c1Cc1ccccc1	19.0	-7.2
Cc1noc(C)c1C1CCCN1C(=O)c1cc(-c2ccccc2)on1 (stereo not drawn)	-2.5	0.9
SMILES	mHTT CaM bind	Pf apPOL block
O=C(Cc1ccc(Cl)cc1)N1CCCN(c2ncccc2-c2nc(C3CC3)no2)CC1	-1.1	-3.4
Cc1ccccc1C(=O)N1CCCN(C2CCN(Cc3ccc(F)cc3)C2=O)CC1 (stereo not drawn)	56.7*	0.2
CCN1C(=O)C(=Cc2ccc(O)c(OC)c2)SC1=S	38.8	-25.8
COc1cccc(NC(=O)c2c(O)c3cccc4c3n(c2=O)CC4)c1	-7.0	-7.6
O=C(C1CCCCC1)N1CCn2c(nc3ccccc32)C1	6.8	-9.9
Cc1nc2c(C(=O)NCCc3ccccc3)c[nH]n2c(=O)c1Cc1ccc(Cl)cc1	68.0*	-4.7
CC(=O)N1CCc2c(c(COCc3ccc(Cl)cc3)nn2C)C1	-4.3	-4.2
CCOc1ccc(-c2cc(C(=O)Nc3ccc(S(N)(=O)=O)cc3)c3ccccc3n2)cc1	3.1	3.8
Cc1cc(-c2ccc(/C=C/[N+](=O)[O-])o2)c([N+](=O)[O-])cc1C	65.0*	3.0
Cn1nc(C(=O)N2CCc3c(nc4cc(-c5ccccc5)[nH]n4c3=O)C2)c2ccccc21	61.1*	3.4
CC1(C)Nc2ccccc2-c2c1ssc2=Nc1cccc(Cl)c1	68.8*	.
CCn1cc2c3c(cccc31)CN(C(=O)c1ccco1)CC2	-7.6	-2.5
CC(=O)Nc1ccc(C(=O)NCc2cccc(Cl)c2)c(N2CCOCC2)c1	8.8	-1.9
O=C(Nc1ccc(Cl)cc1F)c1cc(S(=O)(=O)NCc2ccccc2)ccc1F	1.0	-6.1
CC(=O)c1ccc(NC(=O)C2CC(=O)N(c3ccccc3)C2)cc1 (stereo not drawn)	-2.3	4.8
COc1cccc(C2C=C(c3ccc(Cl)cc3)Nc3ncnn32)c1OC (stereo not drawn)	58.0*	-4.9
